Consider 40 molecules from ChEMBL document CHEMBL3433997, “St. Jude Leishmania screening dataset” (2016).

Each structure is given as a SMILES string.

The target in one test is Hexose transporter 1 (Plasmodium falciparum) (UniProt O97467). Description: ST_JUDE_LEISH: Cytotoxicity at 2uM final concentration against transgenic Leishmania Mexicana promastigotes LmPfHT that are glucose transport deficient and complemented with the Plasmodium falciparum hexose transporter. Activity is measured by DNA content using SYBR green in vitro. Type of test: functional.
Regarding `CCN(CC)/C(=N/C(=N)Nc1ccc(C)cc1)NCCCCCCN/C(=N\C(=N)Nc1ccc(C)cc1)N(CC)CC`, the inhibition was 5.77%.
Same read-out and setting: the value for `COc1c(C2CCN(CCCCNC(=O)C=Cc3cc4cc(Cl)ccc4o3)CC2)ccc2c1CCCC2` was 0.56%; that for `OC(COCc1ccc(-c2ccccc2)cc1)CN1CCCCC1` (stereo not given) was 1.99%.
On to `COc1cccc(-c2nn(C)c3sc(C(=O)NCCN(C)Cc4ccccc4)cc23)c1`, for which the inhibition is -0.73%.
Still for that read-out and setting: the value for `Cc1nc2ccc(NC(=O)c3cc(S(=O)(=O)N(C)C)ccc3Cl)cc2s1` was 10.6%; that for `O=C(Nc1cccc(-c2ccc(-c3nc4cc(C(F)(F)F)ccc4[nH]3)s2)c1)c1ccncc1` was 8.56%; that for `CCCCOc1cc(CNCCCCCCNCc2cc(OCCCC)cc3ccccc23)c2ccccc2c1` was 0.76%.
Same read-out and setting: the value for `Oc1ccc2[nH]c(-c3cccc(F)c3)nc2c1CNCc1ccccc1` was 3.29%.
Same read-out and setting: the value for `CCCCN1Cc2c(n(CC(=O)Nc3ccccc3)c3cc(-c4ccccc4)nn3c2=O)C1=O` was 1.92%.
With `CC(C)(C)OC(=O)Cn1cnc2cc(NC(=O)c3cc([N+](=O)[O-])cc([N+](=O)[O-])c3)ccc21`, the inhibition came to 4.11%.
Regarding `CN(C)CCCNCCS(=O)(=O)c1cccc(Nc2ccc(-c3cccc(N(C)C)c3)cn2)c1`, the inhibition stood at 1.88%.
Same read-out and setting: the value for `CN(C)C(=S)N/N=C1/C(=O)Nc2ccc(OC(F)(F)F)cc21` was 1.64%.
The same measure, in the same setting: as for `COc1cccc(O)c1CN1CCC2(CCCN(Cc3ccc(F)cc3)C2)C1` (stereo not given), the figure is 2.73%; as for `Cc1cc2nc(-c3cccc(C(=O)NC4CCN(Cc5ccccc5)CC4)c3)[nH]c2cc1C`, 1.99%; as for `c1ccn2c(-c3ncnc(NCc4ccc5c(c4)CCO5)n3)cnc2c1`, 1.45%.
Still for that read-out and setting: as for `O=C(CCC1CCCC1)N(Cc1ccc(-c2ccc(CNCCc3ccccc3)cc2)cc1)C1CCCNC1` (stereo not given), the figure is 1.6%; as for `CCc1cn2c3c(cc(C(=O)N[C@@H](Cc4ccccc4)[C@H](O)CNCCOC)cc13)N(C)S(=O)(=O)CC2`, 2.43%.
For `O=C(NCCCCN1CCC(c2cccc3ccccc23)CC1)c1ccc(-c2ccc(C(F)(F)F)cn2)cc1`, the inhibition was determined as 3.84%.
The same measure, in the same setting: the value for `O=C(Nc1ccc(Cn2ncc(N3CCCNCC3)c(Cl)c2=O)cc1)Nc1cc(Cl)cc(Cl)c1` was 3.38%; that for `CCNC[C@H]1CCCN1CCOc1ccc(-n2cnc3cc(-c4ccc(Cl)cc4)sc3c2=O)cc1OC` was -1.99%; that for `COc1ccc(CN2CCCC(N3CC4(OC3=O)c3ccccc3-c3ccccc34)C2)c(O)c1` (stereo not given) was 4.69%.
Still for that read-out and setting: the value for `COc1cc2nccc(Nc3cc(C)cc(O)c3)c2cc1OC` was 3.99%.
The same measure, in the same setting: the value for `COc1ccc2nccc(N3CCC(CCNCc4ccc5c(n4)NC(=O)CO5)CC3)c2c1` was 5.22%.
For `COc1ccc2ccccc2c1CCCCN1CCN(CC(c2ccc(F)cc2)N2CCC2)CC1` (stereo not given), the inhibition was 3.64%.
The same measure, in the same setting: the value for `C(=NNc1nc2ccccc2[nH]1)c1ccccc1OCc1ccccc1` was 6.99%; that for `N#Cc1ccc(-c2ccc(C(=O)NCCCCN3CCC(n4cnc5ccccc54)CC3)cc2)cc1` was 3.72%.
Still for that read-out and setting: as for `CCc1cn2c3c(cc(C(=O)N[C@@H](Cc4cc(F)cc(F)c4)[C@H](O)CNC4CCOCC4)cc13)N(C)S(=O)(=O)CC2`, the figure is -1.91%; as for `O=C(Nc1ccc(Cl)c(Cl)c1)N1CCC(CNCc2cccc([N+](=O)[O-])c2)CC1`, 4.18%.
`Cc1sc2nc(CSc3ccccc3)nc(N3CCN(CC(=O)NC4CC4)CC3)c2c1C`: the inhibition is -2.01%.
For `O=C(Nc1cccc(CCNCc2ccccc2)c1)Nc1cccc2ccccc12`, the inhibition is 11%.
The same measure, in the same setting: as for `Cc1cc([N+](=O)[O-])ccc1N1CCN(CCCCNC(=O)c2ccc(NC(=O)c3ccc(Cl)cc3)cc2)CC1`, the figure is 4.19%.
Take `CC(C)CNCc1ccc(-c2cccc(CN(CCN(C)C)C(=O)CCC3CCCC3)c2)cc1`: the inhibition was found to be 23.7%.
Still for that read-out and setting: as for `c1ccc(C2CCC(N3CCC(N4CCCC4)CC3)CC2)cc1` (stereo not given), the figure is -0.62%.
On the same count and under the same terms, as for `COC(=O)c1ccc(OCC(O)CO)cc1O` (stereo not given), the figure is 2.14%.
The same measure, in the same setting: as for `O=C(Nc1ccc(OC2CCN(Cc3ccsc3)C2)c(Cl)c1)c1cccs1` (stereo not given), the figure is 3.61%.
Regarding `Cc1sc(N2CCN(C)CC2)nc1C(=O)Nc1ccc(F)cc1C(F)(F)F`, the inhibition came out at 2.2%.
Same read-out and setting: as for `CC1(C)NC(N)=NC(=N)N1OCc1ccc2ccccc2c1CON1C(=N)N=C(N)NC1(C)C`, the figure is 2.14%.
On the same count and under the same terms, as for `Cc1cccc2nc(-c3ccc(-c4cccc(NC(=O)Nc5ccccc5)c4)cc3)[nH]c12`, the figure is 9.91%; as for `CCOc1cc(C(=O)NCCN(C(C)C)C(C)C)ccc1-c1nc2cc(Cl)ccc2[nH]1`, 1.66%.
Same read-out and setting: the value for `O=c1cc(N2CCNCC2)c(Cl)nn1Cc1ccc(NS(=O)(=O)c2ccc(Oc3ccccc3)cc2)cc1` was 3.7%.

A further test has as its target Glucose transporter (Leishmania mexicana) (UniProt O61059). Description: ST_JUDE_LEISH: Cytotoxicity at 2uM final concentration against transgenic Leishmania Mexicana promastigotes LmGT2 that are glucose transport deficient and complemented with the L. Mexicana glucose transporter 2. Activity is measured by DNA content using SYBR green in vitro. It counts as functional.
`CCN(CC)/C(=N/C(=N)Nc1ccc(C)cc1)NCCCCCCN/C(=N\C(=N)Nc1ccc(C)cc1)N(CC)CC`: the inhibition came out at 5.53%.
Turning to `COc1c(C2CCN(CCCCNC(=O)C=Cc3cc4cc(Cl)ccc4o3)CC2)ccc2c1CCCC2`, the inhibition came to 0.08%.
On the same count and under the same terms, the value for `OC(COCc1ccc(-c2ccccc2)cc1)CN1CCCCC1` (stereo not given) was 3.58%; that for `COc1cccc(-c2nn(C)c3sc(C(=O)NCCN(C)Cc4ccccc4)cc23)c1` was 2.24%.
On the same count and under the same terms, the value for `Cc1nc2ccc(NC(=O)c3cc(S(=O)(=O)N(C)C)ccc3Cl)cc2s1` was 10.1%; that for `O=C(Nc1cccc(-c2ccc(-c3nc4cc(C(F)(F)F)ccc4[nH]3)s2)c1)c1ccncc1` was 7.24%; that for `CCCCOc1cc(CNCCCCCCNCc2cc(OCCCC)cc3ccccc23)c2ccccc2c1` was -2.17%.
As to `Oc1ccc2[nH]c(-c3cccc(F)c3)nc2c1CNCc1ccccc1`, the inhibition stood at 2.86%.
On the same count and under the same terms, as for `CCCCN1Cc2c(n(CC(=O)Nc3ccccc3)c3cc(-c4ccccc4)nn3c2=O)C1=O`, the figure is 1.8%.
For `CC(C)(C)OC(=O)Cn1cnc2cc(NC(=O)c3cc([N+](=O)[O-])cc([N+](=O)[O-])c3)ccc21`, the inhibition was 3.89%.
Still for that read-out and setting: as for `CN(C)CCCNCCS(=O)(=O)c1cccc(Nc2ccc(-c3cccc(N(C)C)c3)cn2)c1`, the figure is 1.78%; as for `CN(C)C(=S)N/N=C1/C(=O)Nc2ccc(OC(F)(F)F)cc21`, 0.75%; as for `COc1cccc(O)c1CN1CCC2(CCCN(Cc3ccc(F)cc3)C2)C1` (stereo not given), -0.21%.
Consider `Cc1cc2nc(-c3cccc(C(=O)NC4CCN(Cc5ccccc5)CC4)c3)[nH]c2cc1C`, for which the inhibition was determined as 1.84%.
Same read-out and setting: the value for `c1ccn2c(-c3ncnc(NCc4ccc5c(c4)CCO5)n3)cnc2c1` was 0.24%; that for `O=C(CCC1CCCC1)N(Cc1ccc(-c2ccc(CNCCc3ccccc3)cc2)cc1)C1CCCNC1` (stereo not given) was 0.14%; that for `CCc1cn2c3c(cc(C(=O)N[C@@H](Cc4ccccc4)[C@H](O)CNCCOC)cc13)N(C)S(=O)(=O)CC2` was 3.91%.
Still for that read-out and setting: as for `O=C(NCCCCN1CCC(c2cccc3ccccc23)CC1)c1ccc(-c2ccc(C(F)(F)F)cn2)cc1`, the figure is 1.69%.
Still for that read-out and setting: as for `O=C(Nc1ccc(Cn2ncc(N3CCCNCC3)c(Cl)c2=O)cc1)Nc1cc(Cl)cc(Cl)c1`, the figure is 0.75%; as for `CCNC[C@H]1CCCN1CCOc1ccc(-n2cnc3cc(-c4ccc(Cl)cc4)sc3c2=O)cc1OC`, -2.28%; as for `COc1ccc(CN2CCCC(N3CC4(OC3=O)c3ccccc3-c3ccccc34)C2)c(O)c1` (stereo not given), 4.18%.
Turning to `COc1cc2nccc(Nc3cc(C)cc(O)c3)c2cc1OC`, the inhibition was 0.8%.
On the same count and under the same terms, as for `COc1ccc2nccc(N3CCC(CCNCc4ccc5c(n4)NC(=O)CO5)CC3)c2c1`, the figure is -0.63%; as for `COc1ccc2ccccc2c1CCCCN1CCN(CC(c2ccc(F)cc2)N2CCC2)CC1` (stereo not given), 3.18%; as for `C(=NNc1nc2ccccc2[nH]1)c1ccccc1OCc1ccccc1`, 3.06%.
With `N#Cc1ccc(-c2ccc(C(=O)NCCCCN3CCC(n4cnc5ccccc54)CC3)cc2)cc1`, the inhibition turned out to be 5.28%.
The same measure, in the same setting: the value for `CCc1cn2c3c(cc(C(=O)N[C@@H](Cc4cc(F)cc(F)c4)[C@H](O)CNC4CCOCC4)cc13)N(C)S(=O)(=O)CC2` was -0.48%.
For the molecule `O=C(Nc1ccc(Cl)c(Cl)c1)N1CCC(CNCc2cccc([N+](=O)[O-])c2)CC1`, the inhibition is 5.3%.
Still for that read-out and setting: the value for `Cc1sc2nc(CSc3ccccc3)nc(N3CCN(CC(=O)NC4CC4)CC3)c2c1C` was -1.85%.
Same read-out and setting: as for `O=C(Nc1cccc(CCNCc2ccccc2)c1)Nc1cccc2ccccc12`, the figure is 10.9%; as for `Cc1cc([N+](=O)[O-])ccc1N1CCN(CCCCNC(=O)c2ccc(NC(=O)c3ccc(Cl)cc3)cc2)CC1`, 4.35%; as for `CC(C)CNCc1ccc(-c2cccc(CN(CCN(C)C)C(=O)CCC3CCCC3)c2)cc1`, 11.2%.
Same read-out and setting: as for `c1ccc(C2CCC(N3CCC(N4CCCC4)CC3)CC2)cc1` (stereo not given), the figure is 1.54%; as for `COC(=O)c1ccc(OCC(O)CO)cc1O` (stereo not given), -0.04%.
For the molecule `O=C(Nc1ccc(OC2CCN(Cc3ccsc3)C2)c(Cl)c1)c1cccs1` (stereo not given), the inhibition is 2.52%.
As to `Cc1sc(N2CCN(C)CC2)nc1C(=O)Nc1ccc(F)cc1C(F)(F)F`, the inhibition stood at 3.75%.
The same measure, in the same setting: the value for `CC1(C)NC(N)=NC(=N)N1OCc1ccc2ccccc2c1CON1C(=N)N=C(N)NC1(C)C` was 3.06%; that for `Cc1cccc2nc(-c3ccc(-c4cccc(NC(=O)Nc5ccccc5)c4)cc3)[nH]c12` was 8.18%; that for `CCOc1cc(C(=O)NCCN(C(C)C)C(C)C)ccc1-c1nc2cc(Cl)ccc2[nH]1` was 3.92%.
The same measure, in the same setting: the value for `O=c1cc(N2CCNCC2)c(Cl)nn1Cc1ccc(NS(=O)(=O)c2ccc(Oc3ccccc3)cc2)cc1` was 1.23%.

As a reminder, the inhibition is the drop in the measured response relative to a control, in per cent.
